This note sets out measurements from PubChem BioAssay (NCATS).

Test [1] has as its target Cellular tumor antigen p53 (Homo sapiens) (UniProt P04637). Description: Primary qHTS for small molecule compounds that upregulate eGFP-tagged delta133p53alpha (in N-terminal) cells. (AID 2060322). Also: nearly all actives have a fitted effect of over 75% in size. Also: potency is read from the fitted curve at half-maximal effect.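 As to activation: cells pre-induced with doxycycline then dosed without doxycycline; series mostly up to about 56 µM; 0% = DMSO vehicle and 100% = reference activator.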 To be noted: NCI-H358 eGFP-delta133p53alpha fluorescence, 24 h; activation: stronger effect = higher value. Put shortly: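 NCI-H358 cells pre-induced 24 h with 10 ng/ml doxycycline for eGFP-delta133p53alpha, plated dox-free and exposed 24 h at 37C to titrated compounds. Fixed, Hoechst-stained; gated GFP peak intensity by laser scanning cytometry, normalized to DMSO (0%) and 57.5 uM 5-azacytidine (100%).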
In general terms: Quantitative high-throughput screening tests each substance at several concentrations.

Test [2] concerns the target Aldehyde dehydrogenase, mitochondrial (Homo sapiens) (UniProt P05091). Nature of the test: qHTS for Inhibitors of the Aldehyde Dehydrogenase Family (ALDH2) Primary screen (AID 2061308).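 Also: plate controls were vehicle for no effect and reference inhibitor for full effect; nearly all actives have a fitted effect of over 55% in size.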
The target in test [3] is Retinaldehyde dehydrogenase 3 (Homo sapiens) (UniProt P47895). Description: qHTS for Inhibitors of the Aldehyde Dehydrogenase Family (ALDH1A3) Primary screen (AID 2061315).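 Also: plate controls were DMSO vehicle for no effect and reference inhibitor for full effect.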

The structures appear in SMILES notation. Values joined by “and” are separate entries in the source; they are usually repeats but may differ in a detail not shown here. Identical values can stand only once. Inconclusive results are not listed. Unmarked numbers belong to inactive results. Active and inactive are the calls of the source. Calls follow the shape of the dose curve; as a rule, active = well fitted curve in the direction sought with a large enough effect; inconclusive = small, poorly fitted or top-dose-only effect, or another doubt; inactive = no such curve, though single readings can be large; an effect the other way counts as inactive or inconclusive.

Sequence of Cellular tumor antigen p53 (Homo sapiens) (P04637 whole entry, looked up): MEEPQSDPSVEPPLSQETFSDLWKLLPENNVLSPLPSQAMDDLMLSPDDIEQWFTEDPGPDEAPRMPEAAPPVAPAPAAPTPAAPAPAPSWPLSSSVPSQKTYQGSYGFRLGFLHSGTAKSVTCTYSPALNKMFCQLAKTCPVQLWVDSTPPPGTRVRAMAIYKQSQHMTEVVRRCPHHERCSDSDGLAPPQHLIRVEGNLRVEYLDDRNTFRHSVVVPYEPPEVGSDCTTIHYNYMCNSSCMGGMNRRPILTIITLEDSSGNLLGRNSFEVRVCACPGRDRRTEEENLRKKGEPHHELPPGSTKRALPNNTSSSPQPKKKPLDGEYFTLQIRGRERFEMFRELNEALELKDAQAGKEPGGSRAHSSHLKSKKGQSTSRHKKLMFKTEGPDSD

As for `C[C@@H]1O[C@@H](O[C@H]2[C@@H]3C=CO[C@@H](O[C@@H]4O[C@H](CO)[C@@H](O)[C@H](O)[C@H]4O)[C@@H]3[C@@]3(CO)O[C@@H]23)[C@H](OC(=O)/C=C/c2ccc(O)cc2)[C@H](O)[C@H]1O`, in test [1], the activation was 6.87%. Further, the Potency result in test [2] and in test [3] was “inactive” each time.

As to `O=C(Nc1cccc2cccnc12)c1ccc(N2C(=O)[C@@H]3C4C=CC(C4)[C@@H]3C2=O)cc1`, in test [1], the activation is 2.33%. In addition, the Potency result in test [2] and in test [3] was “inactive” in each case.

For `COc1c(O)cc2c(c1O)[C@@H]1O[C@H](CO)[C@@H](O)[C@H](O)[C@H]1OC2=O`, in test [1], the activation was 18% and -2.68%. The Potency entry in test [2] and in test [3] was “inactive” each time.

With `CC1C(=O)CC2C3C(O)CC(C(=O)O)C12CC3(C)C` (configuration not stated), the activation in test [1] is 1.53%. The Potency result in test [2] and in test [3] was “inactive” in each case.

`CC1(C)SC2C(NC(=O)[C@H](C(=O)O)c3ccsc3)C(=O)N2C1C(=O)O` (some centres not stated): the activation in test [1] is 3.67%. Further, the Potency result in test [2] and in test [3] was “inactive” throughout.

Take `CC(C)C[C@H](CC(=O)NO)C(=O)N[C@H](C(=O)N[C@@H](C)C(=O)NCCN)C(C)(C)C`: the activation in test [1] was 3.67%. The values for the activity change, negative = inhibition in test [2] and in test [3] were 1.06% [at 11.2 µM] and -12.1% [at 11.2 µM], respectively.

For the compound `COC12CC3C(C(C)C1=CC(=O)O2)C(O)C(OC(C)=O)C1C(C)(C)C(OC(C)=O)CCC31C` (configuration not stated), the activation in test [1] was -3.05%. The Potency result in test [2] and in test [3] was “inactive” throughout.

Regarding `CC(O)C(C)n1ncn(-c2ccc(N3CCN(c4ccc(OCC5COC(Cn6cncn6)(c6ccc(Cl)cc6Cl)O5)cc4)CC3)cc2)c1=O` (configuration not stated), the activation in test [1] was -5.67%. Further, the Potency result in test [2] and in test [3] was “inactive” throughout.

As to `COC(=O)c1ccccc1O[C@@H]1O[C@H](CO[C@@H]2OC[C@@H](O)[C@H](O)[C@H]2O)[C@@H](O)[C@H](O)[C@H]1O`, the activation in test [1] was -12.2%. Further, the Potency entry in test [2] and in test [3] was “inactive” throughout.

`COc1c(-c2ccc(O)cc2)cc(OC)c2c1oc1cc(O)c(OC3OC(CO)C(O)C3O)cc12` (configuration not stated): the activation in test [1] was 1.79%. The Potency result in test [2] and in test [3] was “inactive” in each case.

In the case of `CC(=O)O[C@@H]1CC2C(C)(C)C(=O)C=C[C@]2(C)C2CC[C@]3(C)C(=CC(=O)[C@@H]3c3ccoc3)[C@@]21C` (some centres not stated), the activation in test [1] is 1.53%. Besides, the Potency result in test [2] and in test [3] was “inactive” each time.

Regarding `Cc1cc(OCCCS(C)(=O)=O)cc(C)c1-c1cccc(COc2ccc(C3=CC(=O)NS3=O)cc2)c1` (configuration not stated), in test [1], the activation was -18.3%. In addition, the Potency result in test [2] and in test [3] was “inactive” throughout.

With `CC1=CCC2C(C)(CO)CCCC2(C)C1CC12OC1C(O)C(CO)=CC2O` (configuration not stated), the activation in test [1] was 12.2%. Besides, the Potency entry in test [2] and in test [3] was “inactive” throughout.

For the compound `COc1cc(CO)cc(OC)c1O[C@@H]1O[C@H](CO)[C@@H](O)[C@H](O)[C@H]1O`, in test [1], the activation was -2.68%. Further, the Potency entry in test [2] and in test [3] was “inactive” in each case.

With `C[C@@H]1C/C=C/C=C\C=C\C=C\[C@H](O[C@@H]2O[C@H](C)[C@@H](O)[C@H](N)[C@@H]2O)C[C@@H]2O[C@](O)(C[C@@H](O)C[C@H]3O[C@@H]3/C=C/C(=O)O1)C[C@H](O)[C@H]2C(=O)O`, in test [1], the activation is 13.7%. In addition, the Potency entry in test [2] and in test [3] was “inactive” throughout.

For the compound `C/C1=C\[C@H]2OC(=O)[C@@H](C)[C@@H]2CC/C(C(=O)O)=C/CC1`, the activation in test [1] is -5.34%. The Potency result in test [2] and in test [3] was “inactive” in each case.

Consider `O=C(CCc1ccccc1)c1c(O)c([C@@H]2O[C@H](CO)[C@@H](O)[C@H](O)[C@H]2O)c(O)c([C@@H]2O[C@H](CO)[C@@H](O)[C@H](O)[C@H]2O)c1O`, for which the activation in test [1] was -1.53%. The Potency entry in test [2] and in test [3] was “inactive” in each case.

Turning to `Cc1cccc(C)c1-n1c(=O)c2cnc(Nc3ccc(N4CCN(C)CC4)cc3)nc2n2c3ccccc3nc12`, the Potency in test [1] is 30.1 µM (active). Moreover, the Potency entry in test [2] and in test [3] was “inactive” in each case.

Take `C=C1CCC2C(C)(C)CCC[C@]2(C)[C@H]1C/C=C(\CO)C(=O)C(=O)O` (some centres not stated): the activation in test [1] was -6.87%. The Potency entry in test [2] and in test [3] was “inactive” throughout.

Consider `CC1(C)CC[C@]2(C(=O)O[C@@H]3O[C@H](CO[C@@H]4O[C@H](CO)[C@@H](O)[C@H](O)[C@H]4O)[C@@H](O)[C@H](O[C@@H]4O[C@H](CO)[C@@H](O)[C@H](O)[C@H]4O)[C@H]3O)[C@H](O)C[C@]3(C)C(=CCC4[C@@]5(C)CC[C@H](O[C@@H]6OC[C@@H](O)[C@H](O)[C@H]6O)[C@@](C)(C(=O)O)C5CC[C@]43C)[C@@H]2C1` (some centres not stated), for which the activation in test [1] was 7.63%. Besides, the Potency entry in test [2] and in test [3] was “inactive” in each case.

Regarding `COc1ccc2c(c1)OC[C@]1(O)c3cc4c(cc3O[C@H]21)OCO4`, in test [1], the activation was -2.68%. For the same compound, the Potency entry in test [2] and in test [3] was “inactive” in each case.

As for `C=C1C(=O)O[C@@H]2C[C@@]3(C)CCC[C@H](C)C3=C[C@H]12`, in test [1], the Potency is 19 µM (active). The Potency result in test [2] and in test [3] was “inactive” in each case.

For the compound `CC1(C)CC[C@]2(C(=O)O[C@@H]3O[C@H](CO[C@@H]4O[C@H](CO)[C@@H](O)[C@H](O)[C@H]4O[C@@H]4O[C@H](CO)[C@H](O)[C@H](O)[C@H]4O)[C@@H](O)[C@H](O[C@@H]4O[C@H](CO)[C@@H](O)[C@H](O)[C@H]4O)[C@H]3O)CC[C@]3(C)C(=CCC4[C@@]5(C)CC[C@H](O[C@@H]6OC[C@@H](O)[C@H](O)[C@H]6O)[C@@](C)(C(=O)O)C5CC[C@]43C)[C@@H]2C1` (some centres not stated), the activation in test [1] is 1.53%. For the same compound, the activity change, negative = inhibition in test [2] is 6.97% [at 11.2 µM]; in test [3], 11.9% [at 11.2 µM].

As to `COc1cc(/C=C2\CC[C@H]3COC[C@@H](c4cc(F)c(F)c(F)c4)N3C2=O)ccc1-n1cnc(C)c1`, in test [1], the activation is -13.7%. The Potency entry in test [2] and in test [3] was “inactive” throughout.
